# How the values were obtained:
# Experiment in all cases: pooled miR-30 sensor sort-seq; sequence = guide strand
# Conditions in all cases: shRNA
# ZIC5 = target: ZIC5
# ZMAT2 = target: ZMAT2
# ZHX1 = target: ZHX1
# ZNF169 = target: ZNF169
# ZNF512B = target: ZNF512B
# ZNF480 = target: ZNF480
# ZNF384 = target: ZNF384
# ZNF471 = target: ZNF471
# ZNF428 = target: ZNF428
# ZNF583 = target: ZNF583
# ZNF548 = target: ZNF548
# ZNF550 = target: ZNF550
# ZNF592 = target: ZNF592
# ZNF836 = target: ZNF836
sequence,measurement,setting,value
TTGAGGTTGGTCACCTGAGGGG,sensor-assay potency score (higher = more potent),ZIC5,-0.565
TTTATTGGGAACTCAGGTGGGC,sensor-assay potency score (higher = more potent),ZMAT2,0.402
TTGTATTAGATTCAGAAGCTGA,sensor-assay potency score (higher = more potent),ZHX1,-0.592
TCGAATCTTGCAGTAGTAGGGC,sensor-assay potency score (higher = more potent),ZIC5,0.408
TTTCTCTTTAAACTTTTGGGGA,sensor-assay potency score (higher = more potent),ZHX1,-0.716
TTTCACTAGAGCATCTTGGAGC,sensor-assay potency score (higher = more potent),ZNF169,-0.176
TTGCTGACTCCCACCTTCCGGC,sensor-assay potency score (higher = more potent),ZNF512B,-0.809
TTGATGTTTAGTAAGGCTGGAA,sensor-assay potency score (higher = more potent),ZNF480,-0.447
ATTTGTATGGTCTATCACCAGT,sensor-assay potency score (higher = more potent),ZNF384,-0.958
TTTCAACTTGATTACATCCATT,sensor-assay potency score (higher = more potent),ZNF480,-1.17
TTCTCCAACATCATACTCCTGT,sensor-assay potency score (higher = more potent),ZNF471,0.565
TTAAGGATAACTTTCTTCTGAA,sensor-assay potency score (higher = more potent),ZNF471,-0.561
TGAATCAGAGGAATGCTCGGGG,sensor-assay potency score (higher = more potent),ZNF428,0.32
TTGAGCTTGAGCCTGGGCCTGG,sensor-assay potency score (higher = more potent),ZNF384,-0.952
TTCTCTGATGTACAGTACGGGA,sensor-assay potency score (higher = more potent),ZNF471,-1.32
TTGATGTTGAGTAAGATTGGAA,sensor-assay potency score (higher = more potent),ZNF471,-0.353
AGAGAGTGTATTCTGAATCAGA,sensor-assay potency score (higher = more potent),ZNF428,-1.95
TTCTAAGACAACACAGACCGGC,sensor-assay potency score (higher = more potent),ZNF428,0.28
TAACTTGTGTCTGAATGCCTTG,sensor-assay potency score (higher = more potent),ZNF480,-0.708
ATATTCAGGATCGTCAGTGGTC,sensor-assay potency score (higher = more potent),ZNF428,-0.14
TTCTTCCTCTTCGGAGTCCGGC,sensor-assay potency score (higher = more potent),ZNF428,-1.03
AATGTCAGTGAGCACATCCGGC,sensor-assay potency score (higher = more potent),ZNF384,-0.852
TCTGAGAGAGTGTATTCTGAAT,sensor-assay potency score (higher = more potent),ZNF428,-1.43
TTAGTGATAACTTGTGTCTGAA,sensor-assay potency score (higher = more potent),ZNF480,-0.0434
ATCTTGTTGATGAACATTGTGT,sensor-assay potency score (higher = more potent),ZNF384,-0.823
TAACTTTCTTCTGAACGCCTTC,sensor-assay potency score (higher = more potent),ZNF471,-0.31
TTGAGCCTGAGCCTGAGCCTGG,sensor-assay potency score (higher = more potent),ZNF384,-0.986
TGTGACATCTCTGATGTCGAGC,sensor-assay potency score (higher = more potent),ZNF471,-0.679
TTTCTTGTGTTTTATTACCATA,sensor-assay potency score (higher = more potent),ZNF471,-1.3
TACTCTTTGATGCTGAGTGAGT,sensor-assay potency score (higher = more potent),ZNF471,-0.705
TTGGAGTAGAATGTCAGTGAGC,sensor-assay potency score (higher = more potent),ZNF384,-0.969
TTGAATTGTAACTAAAAACCTT,sensor-assay potency score (higher = more potent),ZNF480,-0.157
TCATCTTCTTCCAAGCTGGCGT,sensor-assay potency score (higher = more potent),ZNF428,-0.345
TAAGACAACACAGACCGGCAGT,sensor-assay potency score (higher = more potent),ZNF428,0.279
TTGATGAACATTGTGTTCTCGA,sensor-assay potency score (higher = more potent),ZNF384,0.78
TCTAAGACAACACAGACCGGCA,sensor-assay potency score (higher = more potent),ZNF428,-0.807
TTCATCTGGAAATAGCTCCAGT,sensor-assay potency score (higher = more potent),ZNF480,0.626
TGAATTGTAACTAAAAACCTTG,sensor-assay potency score (higher = more potent),ZNF480,-0.76
TTCCTCTTCGGAGTCCGGCTCT,sensor-assay potency score (higher = more potent),ZNF428,-0.361
TCACCTTGTAGCCAGGATCATA,sensor-assay potency score (higher = more potent),ZNF428,-1.68
TAATTGGTTTGTCTTCTGCATT,sensor-assay potency score (higher = more potent),ZNF480,-1.51
TAAACATCTCATGACTTCCCAT,sensor-assay potency score (higher = more potent),ZNF471,-0.174
TCATCATCTTCTTCCAAGCTGG,sensor-assay potency score (higher = more potent),ZNF428,-0.45
TTCTCTAAGGTGTACTTTCTGT,sensor-assay potency score (higher = more potent),ZNF480,-0.808
TTTCTGATGTCGTACAAGGAGC,sensor-assay potency score (higher = more potent),ZNF480,-1.17
TTTGCCAGTGTGACATCTCTGA,sensor-assay potency score (higher = more potent),ZNF471,-0.159
TTTTACATTCTTTACACTGATA,sensor-assay potency score (higher = more potent),ZNF583,-0.826
TTTTTTACATTCTTTACACTGA,sensor-assay potency score (higher = more potent),ZNF583,0.132
TACCTCTTGACTTCCCAGCTGG,sensor-assay potency score (higher = more potent),ZNF583,0.168
AATTCCATTGTGCTCAACCAGG,sensor-assay potency score (higher = more potent),ZNF548,-1.53
TTTCTTTTCTACATAGACTTTC,sensor-assay potency score (higher = more potent),ZNF583,-0.596
TTGTGGAGGTCTGTCTCCGGTG,sensor-assay potency score (higher = more potent),ZNF550,-1.27
TGTCTAACAAATGTGGAGCTGT,sensor-assay potency score (higher = more potent),ZNF548,0.213
TTGTTGAAGACCATTTCACAGG,sensor-assay potency score (higher = more potent),ZNF592,-0.934
TTGACTAAGATGTACCTCTTGA,sensor-assay potency score (higher = more potent),ZNF583,0.141
TTCGACATTGACTACACTCATA,sensor-assay potency score (higher = more potent),ZNF550,-1.1
TAATGTGGTCTTTCTCCGCTTC,sensor-assay potency score (higher = more potent),ZNF592,-0.0177
TTAGTGACACTAGCCACTCTTT,sensor-assay potency score (higher = more potent),ZNF592,-0.994
TTGAGCTCTGGCTAAAGGCTTT,sensor-assay potency score (higher = more potent),ZNF550,-0.685
TTGAGGTTGAAGATTCCAGAGT,sensor-assay potency score (higher = more potent),ZNF550,-1.04
TATAACTAAGATGTCTTGCTCC,sensor-assay potency score (higher = more potent),ZNF583,0.322
ATTCTCTCTAGTCTCCATGGGC,sensor-assay potency score (higher = more potent),ZNF592,-0.404
ATTCATGGAGAACATCTGCTGA,sensor-assay potency score (higher = more potent),ZNF550,-0.38
TTTCATTCCAGTGTGAACCCTC,sensor-assay potency score (higher = more potent),ZNF550,0.423
TCTGTCACCTAGTGAAACCAGA,sensor-assay potency score (higher = more potent),ZNF550,-0.609
TTTCTTTTGTGGTTCATGCTTA,sensor-assay potency score (higher = more potent),ZNF583,0.129
TTTTCTACATAGACTTTCCTAT,sensor-assay potency score (higher = more potent),ZNF583,-0.369
TTCTCCAACATCACTTTCCTGT,sensor-assay potency score (higher = more potent),ZNF583,0.0692
TTCACTAGTGTGAACTGTCTGA,sensor-assay potency score (higher = more potent),ZNF548,0.39
TAACCTCTGACACTCCTACAGA,sensor-assay potency score (higher = more potent),ZNF548,-0.754
TGCTGCATGAGGTACGACCTGC,sensor-assay potency score (higher = more potent),ZNF550,-0.586
TTGAACTCCAAAGCTTCCCCGA,sensor-assay potency score (higher = more potent),ZNF592,-0.465
TTCTTCATATGTCTCTTGCTTT,sensor-assay potency score (higher = more potent),ZNF583,-0.61
TTGTAACCTCTGACACTCCTAC,sensor-assay potency score (higher = more potent),ZNF548,-0.158
TGATGCAGCAACACTGTGGGGG,sensor-assay potency score (higher = more potent),ZNF592,0.194
TTCTGCACGAACAAGAGTGGGC,sensor-assay potency score (higher = more potent),ZNF592,-0.174
TTTAGAACTCTCTTTAGTGGGC,sensor-assay potency score (higher = more potent),ZNF592,0.465
TTTACCTTTCTGCATTTCCAAA,sensor-assay potency score (higher = more potent),ZNF550,-1.66
TTCTCTGTCCTCTGTGTCCCTG,sensor-assay potency score (higher = more potent),ZNF548,-0.777
TGCTGTATGAGTTCTGAGCTGC,sensor-assay potency score (higher = more potent),ZNF550,0.178
TCAACAAATGAATAGCTGCAGG,sensor-assay potency score (higher = more potent),ZNF548,-0.782
TTTGTCATGCTCTCGTCCCCTT,sensor-assay potency score (higher = more potent),ZNF592,-0.419
TTCGGTAACTTTTCTTTTGTGG,sensor-assay potency score (higher = more potent),ZNF583,0.115
TATATCAAAGATTGTATCCTGG,sensor-assay potency score (higher = more potent),ZNF583,0.513
ATGAGTTCTGAGCTGCATCTGA,sensor-assay potency score (higher = more potent),ZNF550,-0.453
TTCATGGAGAACATCTGCTGAT,sensor-assay potency score (higher = more potent),ZNF550,0.0411
TTGTCCTCTGGAAATGTGCAGC,sensor-assay potency score (higher = more potent),ZNF592,-0.92
TTGAAGACCATTTCACAGGAGC,sensor-assay potency score (higher = more potent),ZNF592,-0.241
TTTGTTTCCACTATGAACTGTC,sensor-assay potency score (higher = more potent),ZNF836,1.2

# Reference: the OligoGym collection
